Screening results from PubChem.
Only some compounds are listed: those with a hit (about 19% of all), similar ones and a draw of the others.
HT1080-NT tox: kills 2HG-producing HT-1080-NT fibrosarcoma cells | HT-1080-NT fibrosarcoma viability, CellTiter-Glo ATP luminescence, 48 h | Potency, µM (doses to about 46.1 µM), for the others: top-dose activity, negative = less viability, usual class: cytotoxic | hit rate 1.6% among 360,000 | AID 686970;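 also: NT is the 2HG producing partner of a matched IDH1 knockdown line; potency is read from the fitted curve at half-maximal effect; 0% = DMSO-treated cells and -100% = media-only wells without cells; nearly all actives have a fitted effect of over 55% in size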
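Toxicity toward the 2HG-producing NT line was scored as %Activity, normalised to DMSO and no-cell wells, from CellTiter-Glo luminescence after 48 hours' treatment.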
TDP1 cell CPT: growth inhibition of DT40 Tdp1-/-;hTDP1 cells with camptothecin (screen for TDP1 inhibitors) | hit rate 12% among 420,000 | chicken DT40 Tdp1-/-;hTDP1 cells + 20 nM CPT, ATP luminescence, 48 h | Potency, µM (top dose mostly 46.2 µM), for inactives: at the top dose activity change, negative = growth inhibition, actives largely listed as inhibitors; also: potency is read from the fitted curve at half-maximal effect; nearly all actives have a fitted effect of over 55% in size
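Cell growth measured by CellTiter-Glo luminescence after a minimum 48 h, 37 C compound exposure with 20 nM CPT in Tdp1-knockout DT40 cells stably expressing hTDP1, seeded 400/well; qHTS titration format.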
IL1B secr inh: inflammasome signaling inhibition, IL-1 beta readout | THP-1 LPS/ATP IL-1B secretion, AlphaLISA, 16 h; stronger effect = lower value | activity change, % at 57.5 µM | hit rate 4.7% among 360,000 | AID 743279; in the data active = activity change below about -50%; inconclusive = mostly about -30% to -49%
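Secreted IL-1B measured by AlphaLISA bead assay after 16 h compound exposure of THP-1 cells; compounds (final up to 57.5 uM) added 1 h before LPS (250 ng/mL) and ATP (1.25 mM) stimulation; lower signal means less secretion.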
DT40 TDP1 no CPT: qHTS for Inhibitors of human tyrosyl-DNA phosphodiesterase 1 (TDP1): qHTS in cells in absence of CPT; DT40 Tdp1-/- hTDP1 cells, no CPT, ATP luminescence, 48 h; Potency, µM (titrated, usually from 46.2 µM), for inactives: at the top dose activity change, negative = growth inhibition, most hits filed as inhibitors; hit rate 15% among 420,000; AID 686978, 2013; also: potency is read from the fitted curve at half-maximal effect; nearly all actives have a fitted effect of over 55% in size
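Seeded 400 DT40-hTDP1 cells/well (vehicle DMSO, no 20 nM CPT); pinned compounds; ≥48 hr at 37 °C; CellTiter-Glo luminescence as viability measure.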
HT1080 IDH1KD tx: toxicity to HT-1080 IDH1 knockdown cells (counter line) | HT-1080 IDH1 knockdown viability, ATP luminescence, 48 h | Potency, µM (titrated, usually from 46.1 µM), for inactives: at the highest dose activity, negative = toxicity, usual class: cytotoxic | hit rate 2% among 360,000 | AID 686971;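 also: potency is read from the fitted curve at half-maximal effect; 0% = DMSO wells and -100% = cell-free medium wells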
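Viability of IDH1-knockdown HT-1080 fibrosarcoma cells was assessed by CellTiter-Glo after 48 h at 37 °C with titrated compound; concentration-effect curves were classified by fit quality and response size.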
An asterisk follows results filed as active; u = inconclusive; x = no result shown; [ ] = remark or other dose. Unless noted, calls follow the shape of the dose curve; as a rule, active = well fitted curve in the direction sought with a large enough effect; inconclusive = small, poorly fitted or top-dose-only effect, or another doubt; inactive = no such curve, though single readings can be large; an effect the other way counts as inactive or inconclusive. Unless noted, % is scaled to controls: 0 for no effect and ±100 for the full control effect.

SMILES	HT1080-NT tox	TDP1 cell CPT	IL1B secr inh	DT40 TDP1 no CPT	HT1080 IDH1KD tx
CC(=O)Nc1cc(-c2ccccc2N(C)C)cn2c(-c3cccc(C(F)(F)F)c3)cnc12	u	u	-20.7	u	u
Cn1cnc(S(=O)(=O)N2CCCCC2c2cc(C(=O)Nc3cccc4c3CCCC4)no2)c1 (stereo not given)	1.0%	20.6µM*	30.4	13µM*	-4.1%
COc1ccc(CCN2C(=O)CCC2(C)c2nnnn2-c2ccc3c(c2)OCCO3)cc1OC (stereo not given)	7.8%	-29.1%	12.3	u	3.2%
CCCc1ccc(-c2cc(NC(=O)CSc3nnc(N)s3)n(-c3ccccc3)n2)cc1	16.4µM*	23.1µM*	u	20.6µM*	u
CN(CC(=O)Nc1ccccc1Cl)CC(=O)Nc1sc2c(c1C(N)=O)CCC2	-12.2%	25.9µM*	u	18.4µM*	-1.8%
COc1ccc(NC(=O)C2Cc3ccccc3N2C(=O)c2ccccc2)c(OC)c1 (stereo not given)	x	-25.5%	x	-23.3%	x
CCCCC1C(=O)N(c2ccccc2)N(c2ccc(O)cc2)C1=O (stereo not given)	u	1.03µM*	-109.0*	0.581µM*	9.4%
COc1ccc(NC(=O)c2ccc(-c3nc(COc4ccccc4)c(C)o3)cc2)cc1	x	-6.8%	x	-12.3%	x
CCCN(CCC)CCCNC(=O)c1cc2cc3ccc(OC)cc3nc2o1	u	u	-77.7*	-22.2%	-14.1%
CCCOc1ccc2c(c1)C(=NN=C(N)N)c1cc(OCCC)ccc1-2	u	25.9µM*	-97.0*	23.1µM*	u
Cc1ccc(S(=O)(=O)CCc2nc3ccccc3s2)cc1C	-1.1%	3.5%	31.8	-9.7%	0.5%
CCN(C(=O)CN1C(=S)NC(C)(C)CC1C)c1ccc(C)c(C)c1 (stereo not given)	8.2%	14.6µM*	39.9	23.1µM*	1.8%
COC(=O)c1c(NC(NC(=O)c2ccccc2)(C(F)(F)F)C(F)(F)F)sc2c1CCN(C)C2	5.5%	u	11.3	u	6.6%
Cc1cccc(N2CCN(C(=O)c3cccc(S(=O)(=O)N4CCOCC4)c3)CC2)c1C	-1.6%	u	-19.8	u	-11.5%
Cc1ccc(NC(=O)c2cc(-c3ccc4c(c3)OCO4)on2)cc1C	-7.4%	u	-6.7	-22.1%	6.3%
O=C(C=Cc1ccccn1)c1ccccc1O	0.0%	2.91µM*	-94.5*	3.66µM*	-14.7%
COCCNC(=O)c1onc(CSc2nc3ccccc3[nH]2)c1C(=O)NCCOC	11.8%	-26.4%	14.8	u	11.0%
COc1cc(NC(=O)c2cc3ccccc3cc2O)c(OC)cc1Cl	u	14.6µM*	u	10.3µM*	u
COc1cc(NC(=O)c2oc3ccccc3c2C)ccc1NC(=O)c1ccco1	-0.3%	u	-2.8	18.4µM*	-15.5%
CCOC(=O)CCC1(C(=O)OC)C(=O)CCCCCC=C1C(=O)OC (stereo not given)	0.3%	0.3%	-51.1*	5.8%	-16.0%
Oc1ccc(Cc2ccccc2)c2cccnc12	u	4.61µM*	89.4	2.06µM*	u
COc1ccc(C)cc1NC(=O)Cc1c(C(=O)O)c(C)cn1C	x	8.9%	x	-2.1%	x
CCOc1ccccc1NC(=O)Cn1ncc2c([nH]c3ccccc32)c1=O	x	-18.4%	x	-25.4%	x
Cn1c(N)c(C(=O)CSc2nc(C3CC3)n(-c3ccccc3)n2)c(=O)n(C)c1=O	-4.1%	-15.3%	17.0	u	-3.3%
COc1ccc(Cn2c(CNS(=O)(=O)c3ccc(Cl)s3)nc3cccnc32)cc1	x	u	x	16.4µM*	x
SMILES	HT1080-NT tox	TDP1 cell CPT	IL1B secr inh	DT40 TDP1 no CPT	HT1080 IDH1KD tx
COc1cc(-c2nc(SCC(=O)Nc3ccc4c(c3)OCO4)c(-c3ccccc3)[nH]2)cc(OC)c1OC	x	u	x	16.4µM*	x
COc1cc(S(=O)(=O)N(C)C)ccc1F	-3.3%	-1.0%	-4.2	-15.1%	-0.4%
O=c1[nH]c(SCc2ccccc2)nc2[nH]ncc12	-12.7%	15.5%	-3.5	-12.0%	-25.3%
COc1ccc(CN2CCC[C@]3(N[C@H](c4ccc(C(F)(F)F)cc4)[C@@H]4C(=O)N(C)C(=O)[C@@H]43)C2=O)cc1	-17.3%	23.1µM*	31.3	u	-6.5%
COc1ccc(N2CCN(C(CNC(=O)c3c(F)cccc3F)c3ccc4c(c3)OCO4)CC2)cc1 (stereo not given)	x	u	x	16.4µM*	x
Cc1cccc(N2CCN(C3(c4ccccc4)C(=O)c4ccccc4C3=O)CC2C)c1 (stereo not given)	x	-28.8%	x	u	x
CN1CCN(NC(=O)c2cc(-c3ccc(Cl)s3)nc3ccccc23)CC1	-14.9%	u	-2.7	14.6µM*	-8.4%
CCc1ccc(Nc2ccc(C(N)=O)cc2[N+](=O)[O-])cc1	-5.3%	u	-11.8	23.1µM*	1.7%
CC1=C/C(=C(/c2cc(C)c(O)c(Br)c2)c2ccccc2S(=O)(=O)O)C=C(Br)C1=O	u	u	-70.7*	u	u
CC(=O)N/C(=N/c1nc(C)cc(C)n1)Nc1ccc(NC(C)=O)cc1	-0.8%	-22.4%	1.2	-12.5%	-3.7%
CCOc1ccc(C(=O)N/N=C/c2cccc3cccnc23)cc1	u	10.3µM*	162.5	9.2µM*	u
CCCC(=O)N(c1ccc(OCC)cc1)S(=O)(=O)c1ccc2c3c(cccc13)C(=O)N2C	0.7%	14.6µM*	-9.1	13µM*	12.5%
O=C(NNC(=S)NC1CCCCC1)c1ccccc1O	u	6.2%	u	u	u
CN(C)c1ccc(C=O)c(F)c1	x	17.3%	x	-3.5%	x
CC(=O)Nc1ccc(NC(=O)Cn2nc([N+](=O)[O-])c(Br)c2C)cc1	3.2%	0.5%	6.7	-19.2%	5.1%
CC(C)(CO)Nc1ncnc2onc(-c3ccc(F)cc3)c12	-15.3%	-5.0%	8.0	-26.5%	-6.8%
COC(=O)C1CCN(Cc2ccc3c(c2)CN(C(=O)c2cc4cc(F)ccc4[nH]2)CCO3)CC1	x	-10.5%[9.04 µM]	x	14.6µM*	x
CNS(=O)(=O)c1cccc2nsnc12	2.9%	-11.6%	17.6	0.0073µM*	-1.2%
CCCC#CCN1CCN(C23CC4CC(CC(C4)C2)C3)CC1	14.8%	0.3%	17.3	-20.6%	0.0%
COc1ccccc1CNC(=O)C1CCN(S(=O)(=O)c2ccc3[nH]c(=O)ccc3c2)CC1	x	-7.5%	x	-16.9%	x
O=C1c2cc(S(=O)(=O)N3CCOCC3)ccc2-c2ccc(S(=O)(=O)N3CCOCC3)cc21	x	-28.5%	x	-28.5%	x
COc1ccccc1C(=O)Nc1cccc2cccnc12	-7.7%	u	-28.0	u	-13.1%
